Consider 60 compounds from PubChem BioAssay AID1259318 (Sanford-Burnham Center for Chemical Genomics, 2017).

About 3,000 (0.81%) of roughly 370,000 compounds were called active. The list comes from a sample in which actives are over-represented; it also holds similar structures and randomly drawn compounds. Values without a mark were called inactive.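 How the source made its calls: active means activity above about 14% (limit read from the data; passing the limit was not always enough); inactive means the rest.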

This assay deals with Nuclear receptor subfamily 1 group D member 1 (Homo sapiens) (UniProt P20393). Nature of the assay: modulators of Rev-erb alpha DNA binding, primary screen, biochemical, FITC-DNA, fluorescence polarization, uHTS (AID 1259318).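 Further: 0% = DMSO wells with 35 nM protein and 100% = DMSO wells with 750 nM protein.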 As to conditions: Rev-erbα–FITC-DNA binding, 90 min, at 10 µM, hits give high values. A general note: In fluorescence polarisation assays a small probe gives low polarisation when free and higher when bound to something large.
Chain of Nuclear receptor subfamily 1 group D member 1 (Homo sapiens) (P20393 whole entry, looked up): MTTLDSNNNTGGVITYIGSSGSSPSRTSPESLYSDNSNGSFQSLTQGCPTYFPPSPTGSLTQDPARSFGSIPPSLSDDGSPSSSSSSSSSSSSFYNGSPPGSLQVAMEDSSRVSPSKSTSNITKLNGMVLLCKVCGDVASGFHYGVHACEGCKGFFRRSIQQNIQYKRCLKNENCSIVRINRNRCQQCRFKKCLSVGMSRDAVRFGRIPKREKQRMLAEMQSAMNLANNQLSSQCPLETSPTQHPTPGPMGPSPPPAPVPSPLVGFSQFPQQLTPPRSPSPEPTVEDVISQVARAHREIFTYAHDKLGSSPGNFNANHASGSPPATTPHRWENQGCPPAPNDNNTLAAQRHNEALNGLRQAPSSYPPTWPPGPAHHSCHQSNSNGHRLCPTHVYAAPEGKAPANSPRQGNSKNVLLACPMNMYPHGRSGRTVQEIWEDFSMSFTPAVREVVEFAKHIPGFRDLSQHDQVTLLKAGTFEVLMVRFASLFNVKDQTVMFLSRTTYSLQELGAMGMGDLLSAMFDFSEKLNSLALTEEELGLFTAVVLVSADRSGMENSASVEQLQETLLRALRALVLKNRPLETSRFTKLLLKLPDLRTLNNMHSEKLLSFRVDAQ
On to `COc1ccc(-c2ccc3nnc(SCC(=O)Nc4ccc(NC(C)=O)cc4)n3n2)cc1`, for which the activity is -7.04%.

Turning to `CCn1c(=O)cc(SCC(=O)NCCC2=CCCCC2)c2ccccc21`, the activity was -0.99%.

For the compound `NC(=O)C1CCN(Cc2nc3c(Br)cc(Br)cc3c(=O)[nH]2)CC1`, the activity was -0.27%.

Turning to `N#Cc1c(-c2ccc(F)cc2)cc(C2CC2)nc1SCC(=O)c1cccs1`, the activity was 174% (active).

Turning to `Cc1ccc2nc(-c3ccc(NC(=O)CN(C)S(=O)(=O)c4ccccc4)cc3)sc2c1`, the activity was 8.26%.

For the compound `COc1ccc(CNS(=O)(=O)c2cc(Br)ccc2Br)cc1`, the activity is 6.25%.

For `Cc1ccc(NS(=O)(=O)c2cc3c(cc2C)NC(=O)CO3)cc1`, the activity was 10.7%.

For `CC(C)CCn1c(CN(C)Cc2ccccc2)nc2c1c(=O)n(C)c(=O)n2C`, the activity was 3.74%.

For `C=CCN1[C@H](CC(C)C)COc2cccc(N3CCCC3)c2S1(=O)=O`, the activity was 5.72%.

As to `O=C(NCc1cccnc1)c1ccc(CS(=O)(=O)c2ccc(Br)cc2)o1`, the activity was -2.47%.

`Cc1ccc(NC(=S)NNC(=O)CSc2nnc(SCc3ccccc3Cl)s2)cc1`: the activity was 3.4%.

For the compound `Fc1ccc(-c2ccc(-c3nn4c(-c5ccco5)nnc4s3)o2)cc1`, the activity is -8.14%.

Turning to `CCOC(=O)c1c(NC(=O)CCCN2CCOCC2)sc2c1CC(C)(C)OC2`, the activity is 2.68%.

Consider `CC1(C)Cc2nc3sc4c(SCC(=O)NC(c5ccccc5)c5ccccc5)ncnc4c3cc2CO1`, for which the activity was 199% (active).

For the compound `O=C1CC2(CCCC2)Oc2ccc(Cl)cc21`, the activity was 1.88%.

Turning to `COC(=O)[C@]1(C)N[C@H](c2ccc(-c3ccc(Cl)c(Cl)c3)cc2)[C@@H]2C(=O)N(C)C(=O)[C@@H]21`, the activity was 2.33%.

For the compound `CCC1(C)CC(=O)NC1=O` (stereo not given), the activity was -6.13%.

On to `Cc1nc(SCC(=O)Nc2cc(C)on2)c2c3c(sc2n1)CCCC3`, for which the activity was 27% (active).

As to `CC(C)(C)CC(C)(C)NCC(O)COCCOc1ccc(Br)cc1` (stereo not given), the activity was -2.77%.

In the case of `CCCC1O[C@@H]2CC3C4CCC5=CC(=O)C=CC5(C)C4[C@@H](O)CC3(C)[C@]2(C(=O)CO)O1` (stereo not given in full), the activity was 3.39%.

Regarding `CC(C)Cn1c(CN(Cc2ccccc2)Cc2ccccc2)nc2c1c(=O)n(C)c(=O)n2C`, the activity is 42.6% (active).

Consider `CN(C(=O)CSc1nnc(-c2ccc(C(C)(C)C)cc2)n1C)C1CCS(=O)(=O)C1` (stereo not given), for which the activity was -0.03%.

In the case of `CCc1c(-c2ccc(F)cc2)ncn1Cc1cccc(-c2ccccc2)c1`, the activity is -5.19%.

For `C=CCNC(=S)/N=c1/ccccn1Cc1ccccc1`, the activity was 3.96%.

Turning to `CCCCCCCCCOC1OC(CO)C(O)C(O)C1NC(C)=O` (stereo not given), the activity was 1.37%.

Regarding `CC1(C)CC2CC(C)(CN2c2ncnc3ccc(Br)cc23)C1` (stereo not given), the activity is 20.4% (active).

For `CC(C)(C)NC(=O)C(c1cccnc1)N(C(=O)c1cnco1)c1ccc(C(C)(C)C)cc1` (stereo not given), the activity is 0.3%.

Regarding `COc1ccc(S(=O)(=O)N(C)CC(=O)NCCCN2CCOCC2)cc1Cl`, the activity was 3.3%.

`O=C1CN(C(=O)COc2c(Cl)cccc2Cl)c2ccccc2N1`: the activity is -1.39%.

In the case of `CCn1c(SCC(C)=O)nc2sc3c(c2c1=O)CCCC3`, the activity was -1.07%.

For the compound `C/C(Cn1nnc2ccccc21)=N\OC(=O)c1cc(F)c(F)cc1Cl`, the activity was 2.02%.

`O=C(CCn1c(=S)[nH]c2cc3c(cc2c1=O)OCO3)NCc1ccc(Cl)cc1`: the activity was 21.7% (active).

Regarding `c1ccc(-c2cc(-c3nnc4sc(-c5ccccn5)nn34)[nH]n2)cc1`, the activity was 22.2% (active).

As for `COc1cccc(-c2ccc(C#N)c(SCC(=O)NCCc3ccc(Cl)cc3)n2)c1`, the activity was 29.2% (active).

For the compound `Cc1nn(CC#N)c(=O)n1N(C)c1ncc(C(F)(F)F)cc1Cl`, the activity is 7.64%.

Turning to `CCCCCCNC(=O)CSc1nccn1Cc1ccccc1`, the activity was 1.93%.

`FC(F)(F)c1cccc(Cn2ccc3ccc(-c4ccc5ccn(Cc6ccccc6)c5c4)cc32)c1`: the activity was -9.95%.

Take `O=C(CSc1ccccn1)N1CCN(S(=O)(=O)c2ccc(Cl)cc2)CC1`: the activity is -4.04%.

As for `CCCc1nnc(NC(=O)CCC(=O)N2CCN(S(=O)(=O)c3ccc(OC)cc3)CC2)s1`, the activity was -2.83%.

Consider `CCOc1cc(-c2noc(CCC(=O)N3CCOCC3)n2)ccc1OC`, for which the activity was -5.84%.

In the case of `O=C(Nc1ccc(F)c(Cl)c1)C1CCN(S(=O)(=O)c2cccnc2)CC1`, the activity is -4.36%.

Take `COC(=O)c1cccc(Cn2ccc3ccc(-c4ccc5ccn(C(=O)c6ccccc6C)c5c4)cc32)c1`: the activity was 40% (active).

Turning to `CN(C)c1ccc(/C=C2\NC(=S)N(Cc3ccccc3)C2=O)cc1`, the activity was 40.1% (active).

Turning to `CC/C(=C(/c1ccccc1)c1ccc(OCC[N+](C)(C)C)cc1)c1ccccc1`, the activity was -1.77%.

For `CC(C)CN(C(=O)c1cccc(S(=O)(=O)N2CCCCC2)c1)C1CCS(=O)(=O)C1` (stereo not given), the activity is 5.44%.

With `CCOc1ccc(NC(=O)CSc2nncn2C)cc1`, the activity is 3.05%.

As for `Cc1cccc(Nc2nc3c(S(=O)(=O)c4ccccc4)nnn3c3ccccc23)c1C`, the activity was 47.9% (active).

As for `COC(=O)[C@@]12C[C@@H](CC(=O)NCCCCc3ccccc3)C(=O)N(CCc3ccc(OC)c(OC)c3)C1=CCC(C)(C)C2`, the activity is 0.11%.

Regarding `C/C(Cc1ccccc1)=N\NC(=O)CNC(=O)c1cccc(Br)c1`, the activity was -0.21%.

For the compound `O=C1NC(c2ccccc2)=NC1(Nc1ccccn1)C(F)(F)F` (stereo not given), the activity was -2.21%.

Regarding `O=C(COC(=O)c1cccc(Cl)c1Cl)NC1CCCCCC1`, the activity was -4.74%.

Consider `COc1ccccc1CCNC(=O)C1CCN(c2nc(C)cc(C)n2)CC1`, for which the activity was 2.47%.

Take `CN(CC(=O)NCCc1ccc(F)cc1)CC(=O)Nc1ccc(F)c(F)c1F`: the activity is -0.12%.

With `O=C(CN1CCN(S(=O)(=O)c2ccc(F)cc2)CC1)NC1CC1`, the activity was 6.03%.

For `COc1ccc(CNC(=O)C2CCN(C(=O)c3ccccc3)CC2)cc1`, the activity is 1.27%.

With `COC(=O)Nc1nc2ccc(C(=O)C3CC3)cc2[nH]1`, the activity was -10.6%.

For `C#CCN(N(C)c1ncc(C(F)(F)F)cc1Cl)S(=O)(=O)c1ccc2ccccc2c1`, the activity was 7.14%.

`CC(=O)C1=C(C)N(Cc2ccccc2)C(=S)NC1c1cccc(Br)c1` (stereo not given): the activity was -3.28%.

As for `CN(C)S(=O)(=O)c1ccc(N2CCCC2)c(C(=O)NCc2ccccc2)c1`, the activity is 5%.

As to `CCc1ccc(C(=O)NNC(=O)C2CCN(c3ncnc4sc(C)c(C)c34)CC2)cc1`, the activity is -5.39%.
